Calls of active or inactive are those of the source.
Tests used:
[1] = test system: Plasmodium falciparum Sir2 (PF13_0152, Sir2A); experiment: pfSir2 binders on small-molecule microarrays, primary screen, biochemical, small-molecule microarray, 635 nm fluorescence (AID 1098); conditions: small-molecule microarray binding, fluorescence 635 nm; higher = more signal;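 further: score merges spot fluorescence intensity with its signal-to-noise ratio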
[2] = small-molecule microarray binders of probe aDKK1, primary screen, biochemical, biotinylated probe, 635/667 nm fluorescence (AID 1099); conditions: higher = more signal;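 further: score merges 667nm spot fluorescence with signal to noise across triplicate slides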
[3] = small-molecule microarray binders of probe aCHRDL2, primary screen, biochemical, biotinylated probe, 635/667 nm fluorescence (AID 1100); conditions: higher = more signal
[4] = splicing luciferase reporter signal modulators, primary screen, spliceosome inhibition project, cell-based, HEK293, splice +/- reporter (AID 1101); conditions: luminescence, 24 h, higher = more signal, called active from +8 up or from −8 down;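 further: HEK293 cells carrying a splicing-competent luciferase reporter gene; test concentration not given here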
[5] = target: Fibroblast growth factor 10 (Homo sapiens) (UniProt O15520); experiment: FGF10 binders on small-molecule microarrays, primary screen, biochemical, small-molecule microarray, 635 nm fluorescence (AID 1102); conditions: FGF10 binding, fluorescence 635 nm, higher = more signal
Chain of Fibroblast growth factor 10 (Homo sapiens) (O15520 whole entry, looked up): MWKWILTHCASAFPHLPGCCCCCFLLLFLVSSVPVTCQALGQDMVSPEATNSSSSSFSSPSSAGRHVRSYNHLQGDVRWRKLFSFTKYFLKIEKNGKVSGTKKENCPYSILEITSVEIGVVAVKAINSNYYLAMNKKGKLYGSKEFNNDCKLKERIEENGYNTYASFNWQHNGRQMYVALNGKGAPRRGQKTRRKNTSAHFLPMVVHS

[6] = test system: glycogen synthase kinase-3 (GSK3A per assay name; protocol says GSK3B); experiment: GSK3 binders on small-molecule microarrays, primary screen, biochemical, small-molecule microarray, 635 nm fluorescence, GSK3A (AID 1103); conditions: small-molecule microarray binding, fluorescence 635 nm; higher = more signal; further: the record names both GSK3A and GSK3B
[7] = target: Epidermal growth factor receptor (Homo sapiens) (UniProt P00533); experiment: EGFR binders on small-molecule microarrays, primary screen, biochemical, small-molecule microarray, 635 nm fluorescence (AID 1104); conditions: EGFR binding, higher = more signal;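 further: score merges 667 nm emission intensity with spot signal to noise over triplicate slides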
Chain of Epidermal growth factor receptor (Homo sapiens) (P00533 whole entry, looked up): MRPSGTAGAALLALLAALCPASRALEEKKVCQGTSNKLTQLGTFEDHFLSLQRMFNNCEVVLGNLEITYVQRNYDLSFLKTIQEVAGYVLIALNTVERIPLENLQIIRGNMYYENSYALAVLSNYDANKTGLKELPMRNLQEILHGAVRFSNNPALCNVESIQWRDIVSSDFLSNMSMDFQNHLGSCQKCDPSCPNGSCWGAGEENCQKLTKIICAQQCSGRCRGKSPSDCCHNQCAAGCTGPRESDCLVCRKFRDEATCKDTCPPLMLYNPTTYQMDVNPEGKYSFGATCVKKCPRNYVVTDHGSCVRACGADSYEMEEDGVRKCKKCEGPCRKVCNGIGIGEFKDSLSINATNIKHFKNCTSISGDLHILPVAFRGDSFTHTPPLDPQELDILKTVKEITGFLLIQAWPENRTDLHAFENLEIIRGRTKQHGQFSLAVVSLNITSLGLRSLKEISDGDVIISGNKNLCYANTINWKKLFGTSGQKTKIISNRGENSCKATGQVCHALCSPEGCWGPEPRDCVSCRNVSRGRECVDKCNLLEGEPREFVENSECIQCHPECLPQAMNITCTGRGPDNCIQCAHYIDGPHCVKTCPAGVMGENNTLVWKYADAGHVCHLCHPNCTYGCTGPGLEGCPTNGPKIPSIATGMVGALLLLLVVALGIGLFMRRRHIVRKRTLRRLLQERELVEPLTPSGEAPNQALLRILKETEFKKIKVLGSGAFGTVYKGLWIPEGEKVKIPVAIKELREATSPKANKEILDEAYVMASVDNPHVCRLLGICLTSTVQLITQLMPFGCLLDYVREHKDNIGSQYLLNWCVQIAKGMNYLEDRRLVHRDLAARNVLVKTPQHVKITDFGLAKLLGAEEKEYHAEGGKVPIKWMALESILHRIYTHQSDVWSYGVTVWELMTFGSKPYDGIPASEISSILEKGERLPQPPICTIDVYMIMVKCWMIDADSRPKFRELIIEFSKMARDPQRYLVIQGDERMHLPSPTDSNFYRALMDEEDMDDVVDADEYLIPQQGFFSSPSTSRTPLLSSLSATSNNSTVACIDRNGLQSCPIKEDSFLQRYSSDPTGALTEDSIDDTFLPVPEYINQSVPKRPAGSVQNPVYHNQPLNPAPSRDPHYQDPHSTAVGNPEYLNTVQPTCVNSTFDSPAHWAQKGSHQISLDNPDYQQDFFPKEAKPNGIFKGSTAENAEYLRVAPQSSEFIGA

[8] = target: Follistatin-related protein 3 (Homo sapiens) (UniProt O95633); experiment: FSTL3 binders on small-molecule microarrays, primary screen, biochemical, small-molecule microarray, 635 nm fluorescence (AID 1105); conditions: FSTL3 binding, higher = more signal;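 further: score merges emission near 667 nm and signal to noise per printed spot across three slides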
Chain of Follistatin-related protein 3 (Homo sapiens) (O95633 whole entry, looked up): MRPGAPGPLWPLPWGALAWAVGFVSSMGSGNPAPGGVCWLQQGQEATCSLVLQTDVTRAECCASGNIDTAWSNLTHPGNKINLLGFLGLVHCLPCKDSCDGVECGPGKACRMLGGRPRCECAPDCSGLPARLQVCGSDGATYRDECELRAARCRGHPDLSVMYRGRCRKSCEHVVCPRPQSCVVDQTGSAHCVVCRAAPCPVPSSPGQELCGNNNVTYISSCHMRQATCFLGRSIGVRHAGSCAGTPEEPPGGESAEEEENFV

[9] = target: Dickkopf-related protein 1 (Homo sapiens) (UniProt O94907); experiment: DKK1 binders on small-molecule microarrays, primary screen, biochemical, small-molecule microarray, 635 nm fluorescence scan (AID 1106); conditions: DKK1 binding, higher = more signal;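 further: score merges emission near 667 nm with signal to noise over three replicate slides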
Chain of Dickkopf-related protein 1 (Homo sapiens) (O94907 whole entry, looked up): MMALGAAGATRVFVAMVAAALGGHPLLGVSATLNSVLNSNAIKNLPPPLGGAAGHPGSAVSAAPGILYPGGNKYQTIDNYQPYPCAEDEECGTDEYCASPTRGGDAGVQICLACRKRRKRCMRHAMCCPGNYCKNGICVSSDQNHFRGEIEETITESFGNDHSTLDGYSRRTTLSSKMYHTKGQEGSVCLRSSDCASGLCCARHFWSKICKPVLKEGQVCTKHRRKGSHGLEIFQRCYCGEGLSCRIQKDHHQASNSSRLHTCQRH

[10] = test system: Inhibin beta A chain (activin A); experiment: INHBA (activin A) binders on microarrays, primary screen, biochemical, small-molecule microarray, 635 nm fluorescence scan (AID 1107); conditions: small-molecule microarray binding, higher = more signal;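 further: mouse activin A protein probed at 4.33 µg/mL on printed slides; score merges bound-protein fluorescence near 667 nm with spot signal-to-noise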
[11] = test system: Human papillomavirus type 1a protein E7 (residues 44-93); experiment: HPV1a E7 fragment binders on microarrays, primary screen, biochemical, small-molecule microarray, residues 44-93, 635 nm fluorescence (AID 1108); conditions: small-molecule microarray binding, fluorescence 635 nm; higher = more signal;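 further: E7 fragment applied at 1 µg/mL in TBST for 1 h at 4 C; score combines spot fluorescence with its signal to noise ratio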
[12] = modulators of HCV replicon luciferase signal, primary screen, HCV replication inhibitor project, Huh7 cells, luciferase reporter (AID 1109); conditions: 48 h, higher = more signal;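 further: huh7 hepatoma cells harbouring a luciferase neomycin HCV replicon reporter; luciferase luminescence as measure of HCV replicon replication; test concentration not given here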
[13] = target: Left-right determination factor 2 (Homo sapiens) (UniProt O00292); experiment: LEFTY2 binders on small-molecule microarrays, primary screen, biochemical, small-molecule microarray, 635 nm fluorescence scan (AID 1110); conditions: LEFTY2 binding, higher = more signal
Chain of Left-right determination factor 2 (Homo sapiens) (O00292 whole entry, looked up): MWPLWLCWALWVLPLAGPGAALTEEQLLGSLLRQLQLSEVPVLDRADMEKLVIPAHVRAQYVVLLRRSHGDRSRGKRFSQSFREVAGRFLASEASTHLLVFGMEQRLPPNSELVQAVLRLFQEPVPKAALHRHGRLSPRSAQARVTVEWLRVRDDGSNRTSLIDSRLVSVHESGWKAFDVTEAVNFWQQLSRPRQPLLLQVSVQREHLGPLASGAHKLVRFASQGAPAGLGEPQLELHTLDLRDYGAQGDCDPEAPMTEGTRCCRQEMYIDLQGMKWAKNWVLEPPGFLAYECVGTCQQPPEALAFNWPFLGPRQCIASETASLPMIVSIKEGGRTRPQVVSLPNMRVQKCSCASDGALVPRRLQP

[14] = target: Calmodulin-1 (Homo sapiens) (UniProt P0DP23); experiment: CALM1 binders on microarrays, EGTA buffer, profiling panel, biochemical, small-molecule microarray, Cy5-labelled CALM1 (AID 1111); conditions: Cy5-CALM1 binding fluorescence, higher = more signal;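 further: labelled calmodulin applied in Tris saline Tween buffer holding calcium plus EGTA and DTT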
[15] = target: Calmodulin-1 (Homo sapiens) (UniProt P0DP23); experiment: calcium-bound CALM1 binders on microarrays, profiling panel, artefact control for SMM control-protein annotation, biochemical, small-molecule microarray, Cy5-labelled CALM1, plus calcium (AID 1112); conditions: Cy5-CALM1 binding fluorescence, higher = more signal;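 further: score merges spot fluorescence with signal to noise from triplicate slides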
[16] = small-molecule microarray binders of probe aWnt5a, primary screen, biochemical, biotinylated probe, 635/667 nm fluorescence (AID 1113); conditions: higher = more signal;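 further: score merges 667 nm fluorescence intensity with signal-to-noise per printed feature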
[17] = small-molecule microarray binders of probe aShh, primary screen, biochemical, biotinylated probe, 635/667 nm fluorescence (AID 1114); conditions: higher = more signal;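 further: probe is biotin-labelled aShh protein from a stem cell growth factor screen; measures binding of labelled protein to compounds printed on the slide; score merges feature fluorescence at 667 nm with signal-to-noise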
[18] = small-molecule microarray binders of probe aNog, primary screen, biochemical, biotinylated probe, 635/667 nm fluorescence (AID 1115); conditions: higher = more signal;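 further: probe is biotinylated aNog protein used at 0.15 µg/mL for 1 h at 4 C; z-score combines 667 nm fluorescence of each spot with its signal to noise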
[19] = target: Torsin-1A-interacting protein 1 (Homo sapiens) (UniProt Q5JTV8); experiment: LAP1 binders from COS7 cell lysate, primary screen, small-molecule microarray, 635/667 nm fluorescence (AID 1116); conditions: COS7-hLAP1 lysate binding, 635 nm fluorescence, higher = more signal
Chain of Torsin-1A-interacting protein 1 (Homo sapiens) (Q5JTV8 whole entry, looked up): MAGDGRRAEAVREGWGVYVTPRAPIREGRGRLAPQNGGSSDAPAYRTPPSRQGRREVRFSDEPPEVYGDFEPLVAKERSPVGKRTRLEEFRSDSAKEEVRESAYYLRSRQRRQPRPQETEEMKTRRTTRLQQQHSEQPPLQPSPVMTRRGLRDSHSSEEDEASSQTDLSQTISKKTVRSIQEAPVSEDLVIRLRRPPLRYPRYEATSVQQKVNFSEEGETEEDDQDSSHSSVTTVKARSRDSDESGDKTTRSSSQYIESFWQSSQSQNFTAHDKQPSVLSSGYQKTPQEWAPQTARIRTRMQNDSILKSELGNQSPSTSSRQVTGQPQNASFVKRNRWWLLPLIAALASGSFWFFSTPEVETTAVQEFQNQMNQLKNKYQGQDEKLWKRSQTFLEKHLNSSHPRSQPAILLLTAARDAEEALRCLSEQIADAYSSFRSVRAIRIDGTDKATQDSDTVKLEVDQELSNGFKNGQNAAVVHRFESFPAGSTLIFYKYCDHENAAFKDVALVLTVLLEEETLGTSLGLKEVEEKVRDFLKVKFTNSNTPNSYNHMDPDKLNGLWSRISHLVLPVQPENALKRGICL

[20] = target: Alpha-bungarotoxin (Bungarus multicinctus) (UniProt P60615); experiment: alpha-bungarotoxin binders on microarray, profiling panel, artefact control for SMM control protein annotation, biochemical, small-molecule microarray, Alexa647 label, 635/667 nm fluorescence (AID 1117); conditions: alpha-BTX-A647 binding fluorescence, higher = more signal
Chain of Alpha-bungarotoxin (Bungarus multicinctus) (P60615 whole entry, looked up): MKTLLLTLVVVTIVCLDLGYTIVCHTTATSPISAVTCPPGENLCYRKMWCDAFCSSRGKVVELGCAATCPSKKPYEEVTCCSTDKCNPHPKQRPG

COCCOC(=O)N1C(=O)[C@@]2(c3cc(C#CCCO)ccc31)[C@H](c1ccc(OCCO)cc1)N1[C@H](c3ccccc3)[C@H](c3ccccc3)OC(=O)[C@H]1[C@@H]2C(=O)Nc1nc2ccccc2s1
composite z-score [1]: 0.755
composite z-score [2]: 0.901
composite z-score [3]: 0.771
z-score [4]: 1.06 (inactive)
composite z-score [5]: 0.898
composite z-score [6]: 1.29
composite z-score [7]: 0.27
composite z-score [8]: 1.24
composite z-score [9]: 0.87
composite z-score [10]: 0.854
composite z-score [11]: 0.281
z-score [12]: -1.13
composite z-score [13]: 0.95
composite z-score [14]: 0.751
composite z-score [15]: 0.682
composite z-score [16]: -0.0977
composite z-score [17]: 0.626
composite z-score [18]: 0.0947
composite z-score [19]: 1.08
composite z-score [20]: 1.96

COCCOC(=O)N1C(=O)[C@@]2(c3cc(C#CC4(O)CCCCCC4)ccc31)[C@H](C(=O)N1CCc3cc(OC)c(OC)cc3C1)[C@H]1C(=O)O[C@H](c3ccccc3)[C@H](c3ccccc3)N1[C@@H]2c1ccc(OCCO)cc1
composite z-score [1]: 0.868
composite z-score [2]: -0.208
composite z-score [3]: -0.219
z-score [4]: 0.058 (inactive)
composite z-score [5]: 0.891
composite z-score [6]: 1.3
composite z-score [7]: 0.626
composite z-score [8]: 1.04
composite z-score [9]: 0.95
composite z-score [10]: 0.25
composite z-score [11]: 1.14
z-score [12]: -1.22
composite z-score [13]: 0.805
composite z-score [14]: 0.903
composite z-score [15]: -0.392
composite z-score [16]: -0.0685
composite z-score [17]: -0.0011
composite z-score [18]: -0.136
composite z-score [19]: 0.695
composite z-score [20]: 0.152

COC(=O)[C@@]1(Cc2ccc(OC)cc2)[C@H]2c3cc(C(=O)N4CCCC4)n(CCc4c[nH]c5ccc(O)cc45)c3C[C@H]2CN1C(=O)c1ccccc1
composite z-score [1]: 1.29
composite z-score [2]: 1.24
composite z-score [3]: 1.2
z-score [4]: 0.129 (inactive)
composite z-score [5]: 1.06
composite z-score [6]: 0.778
composite z-score [7]: 0.309
composite z-score [8]: 1.13
composite z-score [9]: -0.32
composite z-score [10]: 1.51
composite z-score [11]: 1.39
z-score [12]: -1.51
composite z-score [13]: 0.148
composite z-score [14]: 0.797
composite z-score [15]: 0.202
composite z-score [16]: 0.14
composite z-score [17]: 0.315
composite z-score [18]: 0.863
composite z-score [19]: 1.4
composite z-score [20]: 0.485

Cc1ccccc1C(O)C1C=CC2C(=O)NC(=O)C2N1Nc1ccccn1 (stereo not given)
composite z-score [1]: 0.105
composite z-score [2]: 0.145
composite z-score [3]: 0.397
z-score [4]: 1.55 (inactive)
composite z-score [5]: -0.209
composite z-score [6]: 0.0301
composite z-score [7]: 0.262
composite z-score [8]: 0.056
composite z-score [9]: 0.144
composite z-score [10]: 0.605
composite z-score [11]: -0.439
z-score [12]: 0.331
composite z-score [13]: 0.263
composite z-score [14]: -0.285
composite z-score [15]: -0.206
composite z-score [16]: -0.221
composite z-score [17]: -0.349
composite z-score [18]: -0.0682
composite z-score [19]: 0.692
composite z-score [20]: 0.173

CC1=C2[C@@H](CCc3ccccc3)OB(O)C[C@@H]2[C@@H]2C(=O)N(Cc3ccccc3)C(=O)[C@@H]2C1
composite z-score [1]: 0.294
composite z-score [2]: -0.155
composite z-score [3]: -0.395
z-score [4]: 0.81 (inactive)
composite z-score [5]: 0.631
composite z-score [6]: 0.717
composite z-score [7]: 0.427
composite z-score [8]: 0.746
composite z-score [9]: 0.405
composite z-score [10]: 0.654
composite z-score [11]: -0.125
z-score [12]: -0.873
composite z-score [13]: 0.809
composite z-score [14]: -0.122
composite z-score [15]: -0.605
composite z-score [16]: -0.0869
composite z-score [17]: -0.0709
composite z-score [18]: -0.314
composite z-score [19]: 0.59
composite z-score [20]: 0.659

CN1C(=O)C2C=CC(C(O)c3cccn3C)N(Nc3ccc([N+](=O)[O-])cc3[N+](=O)[O-])C2C1=O (stereo not given)
composite z-score [1]: 0.0859
composite z-score [2]: 0.821
composite z-score [3]: 0.897
z-score [4]: 1.15 (inactive)
composite z-score [5]: 0.219
composite z-score [6]: -0.269
composite z-score [7]: -0.157
composite z-score [8]: -0.0164
composite z-score [9]: -0.31
composite z-score [10]: 1.12
composite z-score [11]: 0.0443
z-score [12]: -0.0091
composite z-score [13]: -0.135
composite z-score [14]: 1.08
composite z-score [15]: 0.212
composite z-score [16]: 0.0357
composite z-score [17]: 0.496
composite z-score [18]: 0.31
composite z-score [19]: -0.0083
composite z-score [20]: 0.401

CC(C)N1C(=O)c2ccccc2[C@@H](C(=O)NCCN2CCOCC2)[C@@H]1c1ccc(CO)cc1
composite z-score [1]: -0.256
composite z-score [2]: -0.005
composite z-score [3]: 0.917
z-score [4]: -0.141 (inactive)
composite z-score [5]: -2.1
composite z-score [6]: -1.05
composite z-score [7]: -1.85
composite z-score [8]: -1.01
composite z-score [9]: -1.19
composite z-score [10]: -0.0564
composite z-score [11]: 0.0391
z-score [12]: -0.476
composite z-score [13]: -2.07
composite z-score [14]: -0.346
composite z-score [15]: 0.603
composite z-score [16]: -0.256
composite z-score [17]: -0.221
composite z-score [18]: -0.321
composite z-score [19]: -0.171
composite z-score [20]: -1.25

CCCC[C@@H](O)C1=C(COC)C[C@H]2C(=O)N(Cc3ccccc3)C(=O)[C@H]2[C@H]1CO
composite z-score [1]: 0.516
composite z-score [2]: -0.449
composite z-score [3]: -0.815
z-score [4]: 0.296 (inactive)
composite z-score [5]: 0.822
composite z-score [6]: 0.464
composite z-score [7]: 0.26
composite z-score [8]: 1
composite z-score [9]: 0.972
composite z-score [10]: 0.44
composite z-score [11]: 0.34
z-score [12]: -0.655
composite z-score [13]: 0.568
composite z-score [14]: -0.37
composite z-score [15]: -0.359
composite z-score [16]: 0.0102
composite z-score [17]: -0.345
composite z-score [18]: 0.116
composite z-score [19]: 0.515
composite z-score [20]: 0.516

Oc1ccc2cc[n+](Cc3cc4c(cc3Br)OCO4)cc2c1
composite z-score [1]: -1.19
composite z-score [2]: 0.144
composite z-score [3]: 0.452
z-score [4]: -0.95 (inactive)
composite z-score [5]: -0.633
composite z-score [6]: -1.16
composite z-score [7]: -0.243
composite z-score [8]: -0.456
composite z-score [9]: -0.14
composite z-score [10]: 0.398
composite z-score [11]: -1.22
z-score [12]: 1.65
composite z-score [13]: -0.929
composite z-score [14]: -0.489
composite z-score [15]: 0.446
composite z-score [16]: -0.1
composite z-score [17]: -0.0769
composite z-score [18]: -0.0546
composite z-score [19]: -0.346
composite z-score [20]: -0.791

O=C1O[C@@H](c2ccccc2)[C@@H](c2ccccc2)N2[C@@H](c3ccc(OCCO)cc3)[C@]3(C(=O)Nc4ccc(C#CC5=CCCCC5)cc43)[C@@H](C(=O)NC[C@H](O)c3ccccc3)[C@H]12
composite z-score [1]: 0.674
composite z-score [2]: -0.653
composite z-score [3]: -0.762
z-score [4]: 0.556 (inactive)
composite z-score [5]: 1.4
composite z-score [6]: 1.31
composite z-score [7]: 0.445
composite z-score [8]: 1.4
composite z-score [9]: 0.708
composite z-score [10]: 1.07
composite z-score [11]: 0.97
z-score [12]: -2.54
composite z-score [13]: 0.665
composite z-score [14]: 1.25
composite z-score [15]: 0.7
composite z-score [16]: -0.042
composite z-score [17]: -0.398
composite z-score [18]: 1.74
composite z-score [19]: 1.12
composite z-score [20]: 0.608

COCC(=C=CC[C@H](O)c1ccccc1OCCO)C[C@H](O)c1ccccn1
composite z-score [1]: 0.34
composite z-score [2]: -0.201
composite z-score [3]: -0.0336
z-score [4]: 0.0209 (inactive)
composite z-score [5]: 0.207
composite z-score [6]: -0.115
composite z-score [7]: -0.299
composite z-score [8]: -0.114
composite z-score [9]: -0.0344
composite z-score [10]: 0.41
composite z-score [11]: -0.0881
z-score [12]: -0.267
composite z-score [13]: 0.155
composite z-score [14]: -0.0135
composite z-score [15]: -0.411
composite z-score [16]: -0.18
composite z-score [17]: -0.214
composite z-score [18]: -0.173
composite z-score [19]: -0.191
composite z-score [20]: -0.0928

Reference: PubChem BioAssay
